From PubChem BioAssay (NCI)
This is part of a sample that, as a whole, favours compounds with a hit. Of some 79,000 tested, about 15% had one in any assay. The source made the active and inactive calls. Rule as the data show it: active = growth inhibition above about 70%; inactive = the rest.

Key:
[1] = NCI Yeast Anticancer Drug Screen. Data for the rad52 strain (AID 147);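 also: 0% = growth of vehicle-treated control cultures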; settings: S. cerevisiae rad52 mutant growth inhibition, active compounds read high
In short: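 Screen used a yeast mutant impaired in DNA repair. After compound exposure, growth was measured. Values reflect inhibition compared with vehicle-treated cells.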

[2] = NCI Yeast Anticancer Drug Screen. Data for the wt1 strain (AID 149);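 also: 0% = growth of vehicle-treated wt1 cultures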; settings: S. cerevisiae wt1 strain (SPY 50644) growth inhibition, active compounds read high
In short: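 The wt1 strain was treated with compounds, and growth was compared with vehicle-treated cultures to give inhibition.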

[3] = NCI Yeast Anticancer Drug Screen. Data for the rad50EPP+ strain (AID 151);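 also: 0% = growth of vehicle-treated control cultures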; settings: S. cerevisiae rad50 mutant strain, active compounds read high
In short: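 Exposing the rad50EPP+ strain to each compound, growth was compared with vehicle-only cultures to give inhibition.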

[4] = NCI Yeast Anticancer Drug Screen. Data for the mgt1 strain (AID 153); settings: S. cerevisiae mgt1 mutant growth inhibition, active compounds read high
In short: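 Genetically defined yeast (mgt1) treated with compound; inhibition of growth expressed against vehicle-treated controls.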

[5] = NCI Yeast Anticancer Drug Screen. Data for the rad50 strain (AID 155);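 also: 0% = growth of vehicle-only cultures of the same strain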; settings: S. cerevisiae rad50 strain growth inhibition, active compounds read high
In short: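 Cells are treated with compound, grown, and their growth is then scored against vehicle-only cultures of the same repair-deficient yeast strain.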

[6] = NCI Yeast Anticancer Drug Screen. Data for the mec2-1 strain (AID 157); settings: S. cerevisiae mec2-1 strain, active compounds read high
In short: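 Readout is yeast growth inhibition, normalised to vehicle-treated controls, in the mec2-1 strain exposed to compound.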

[7] = NCI Yeast Anticancer Drug Screen. Data for the rad14 strain (AID 159);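 also: 0% = growth of vehicle-treated control cultures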; settings: S. cerevisiae rad14 strain growth inhibition, active compounds read high
In short: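 Readout: yeast growth inhibition, referenced to vehicle-only cultures. Strain bears a defined alteration in DNA damage repair.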

[8] = NCI Yeast Anticancer Drug Screen. Data for the sgs1 mgt1 strain (AID 161);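 also: 0% = growth of cultures given vehicle only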; settings: S. cerevisiae sgs1 mgt1 strain, active compounds read high
In short: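 Percent growth inhibition was derived by comparing compound-exposed mutant yeast with vehicle-exposed cultures. The strain carries alterations in DNA damage repair.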

[9] = NCI Yeast Anticancer Drug Screen. Data for the CLN2oe strain (AID 163);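 also: 0% = growth of vehicle-only control cultures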; settings: S. cerevisiae CLN2oe strain, active compounds read high
In short: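 Values reflect how much compound exposure reduced yeast growth, referenced to vehicle-exposed cells. Assay organism is a strain with a defined genetic change affecting cell-cycle control.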

[10] = NCI Yeast Anticancer Drug Screen. Data for the cln2 rad14 strain (AID 165);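 also: 0% = growth equal to vehicle treated cultures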; settings: S. cerevisiae cln2 rad14 strain, active compounds read high
In short: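 Relative to vehicle controls, growth inhibition of compound-treated cln2 rad14 yeast was recorded.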

[11] = NCI Yeast Anticancer Drug Screen. Data for the bub3 strain (AID 167); settings: S. cerevisiae bub3 mutant strain, active compounds read high
In short: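 Part of a panel of yeast mutants defective in DNA damage repair or cell cycle regulation. Each strain is grown with compound, and inhibition is calculated relative to solvent-treated cultures.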

[12] = NCI Yeast Anticancer Drug Screen. Data for the wt2 strain (AID 169);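 also: 0% = growth of vehicle-treated yeast cultures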; settings: S. cerevisiae wt2 strain growth inhibition, active compounds read high
In short: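 Values express reduction in yeast growth under compound treatment, referenced to vehicle-treated cells.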

[13] = NCI Yeast Anticancer Drug Screen. Data for the sgs1 strain (AID 173);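 also: 0% = growth of vehicle-only control cultures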; settings: S. cerevisiae sgs1 mutant, active compounds read high
In short: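 Treat defined-mutant yeast with compound; measure growth; calculate inhibition relative to vehicle-treated cells.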

[14] = NCI Yeast Anticancer Drug Screen. Data for the mlh1 rad18 strain (AID 175); settings: S. cerevisiae mlh1 rad18 strain growth inhibition, active compounds read high
In short: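 Test agents were incubated with a yeast strain of defined genotype (DNA damage repair defect). Inhibition of growth was derived by comparison with vehicle-exposed cultures.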

[15] = NCI Yeast Anticancer Drug Screen. Data for the mlh1 strain (AID 171);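 also: 0% = growth of vehicle-treated control cultures of the same strain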; settings: S. cerevisiae mlh1 strain growth inhibition, active compounds read high
In short: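 Steps: expose the defined-mutant yeast strain to compound; expose a parallel culture to vehicle; measure growth; express compound effect as inhibition relative to the vehicle culture.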

[16] = NCI Yeast Anticancer Drug Screen. Data for the rad18 strain (AID 177); settings: S. cerevisiae rad18 mutant growth inhibition, active compounds read high
In short: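 A genetically defined yeast mutant impaired in DNA damage repair was treated with test compounds, then its growth was measured against cultures receiving vehicle alone.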

[17] = at 5.0 µM (retest, dose inferred, filed as 0.5)
[18] = at 50.0 µM (retest, dose inferred, filed as 5.0)

Measured: growth inhibition

O=S(=O)(c1ccccc1)N1CN2CN(C1)CN(S(=O)(=O)c1ccccc1)C2
active: [6]; [18] 79%
inactive: [1]; at 1.2 µM -10% | [1]; at 3.7 µM -2% | [1]; at 11.0 µM -15% | [1]; at 33.0 µM -8% | [1]; at 100.0 µM -5% | [2]; at 1.2 µM -3% | [2]; at 3.7 µM 14% | [2]; at 11.0 µM 17% | [2]; at 33.0 µM 11% | [2]; at 100.0 µM 16% | [3]; at 1.2 µM -18% | [3]; at 3.7 µM -15% | [3]; at 11.0 µM -15% | [3]; at 33.0 µM -12% | [3]; at 100.0 µM -10% | [4]; at 1.2 µM 0% | [4]; at 3.7 µM 7% | [4]; at 11.0 µM 5% | [4]; at 33.0 µM 7% | [4]; at 100.0 µM 6% | [5]; at 1.2 µM -4% | [5]; at 3.7 µM -7% | [5]; [17] 24% | [5]; at 11.0 µM -10% | [5]; at 33.0 µM -12% | [5]; [18] 38% | [5]; at 50.0 µM -11.5% | [5]; at 100.0 µM -11% | [6]; at 1.2 µM -2% | [6]; at 3.7 µM -6% | [6]; [17] 26% | [6]; at 11.0 µM -19% | [6]; at 33.0 µM 0% | [6]; at 50.0 µM -28% | [6]; at 100.0 µM -10% | [7]; at 1.2 µM -16% | [7]; at 3.7 µM -16% | [7]; at 11.0 µM -30% | [7]; at 33.0 µM -24% | [7]; at 100.0 µM -26% | [8]; [17] -11% | [8]; [18] 4% | [8]; at 50.0 µM -5.55% | [9]; at 1.2 µM 1% | [9]; at 3.7 µM -4% | [9]; at 11.0 µM -6% | [9]; at 33.0 µM 13% | [9]; at 100.0 µM -7% | [10]; [17] 44% | [10]; [18] 52% | [10]; at 50.0 µM -16.4% | [11]; at 1.2 µM -13% | [11]; at 3.7 µM -16% | [11]; [17] 25% | [11]; at 11.0 µM -25% | [11]; at 33.0 µM 3% | [11]; [18] 31% | [11]; at 50.0 µM -29.2% | [11]; at 100.0 µM -21% | [12]; at 1.2 µM -9% | [12]; at 3.7 µM 9% | [12]; at 11.0 µM -14% | [12]; at 33.0 µM -5% | [12]; at 100.0 µM 5% | [13]; at 1.2 µM -21% | [13]; at 3.7 µM -19% | [13]; at 11.0 µM -23% | [13]; at 33.0 µM -24% | [13]; at 100.0 µM -19% | [14]; [17] 40% | [14]; [18] 30% | [14]; at 50.0 µM -3.75%

CC/C(=C(\c1ccccc1)c1ccc(OCC[N+](C)(C)C)cc1)c1ccccc1
inactive: [1]; at 1.2 µM 0% | [1]; at 3.7 µM 68% | [2]; at 1.2 µM -4% | [2]; at 3.7 µM 12% | [3]; at 1.2 µM 3% | [3]; at 3.7 µM 18% | [4]; at 1.2 µM -1% | [4]; at 3.7 µM 55% | [5]; at 1.2 µM 7% | [6]; at 1.2 µM -6% | [6]; at 3.7 µM 33% | [6]; [17] 31% | [6]; [18] 31% | [7]; at 1.2 µM 0% | [10]; [17] 21% | [10]; [18] 21% | [11]; at 1.2 µM -3% | [11]; at 3.7 µM 36% | [11]; [17] 22% | [11]; [18] 22% | [12]; at 1.2 µM -2% | [12]; at 3.7 µM 55% | [15]; at 1.2 µM -7% | [13]; at 1.2 µM -7% | [13]; at 3.7 µM 65% | [14]; [17] 27% | [14]; [18] 27% | [16]; at 1.2 µM 3%
active: [1]; at 11.0 µM 99% | [1]; at 33.0 µM 99% | [1]; at 100.0 µM 99% | [2]; at 11.0 µM 98% | [2]; at 33.0 µM 99% | [2]; at 100.0 µM 99% | [3]; at 11.0 µM 94% | [3]; at 33.0 µM 98% | [3]; at 100.0 µM 99% | [4]; at 11.0 µM 99% | [4]; at 33.0 µM 99% | [4]; at 100.0 µM 99% | [5]; at 3.7 µM 85% | [5]; [17] 70% | [5]; at 11.0 µM 97% | [5]; at 33.0 µM 98% | [5]; [18] 70% | [5]; at 50.0 µM 90% | [5]; at 100.0 µM 99% | [6]; at 11.0 µM 99% | [6]; at 33.0 µM 99% | [6]; at 50.0 µM 93% | [6]; at 100.0 µM 99% | [7]; at 3.7 µM 88% | [7]; at 11.0 µM 99% | [7]; at 33.0 µM 99% | [7]; at 100.0 µM 99% | [8]; [17] 74% | [8]; [18] 74% | [8]; at 50.0 µM 91.3% | [10]; at 50.0 µM 91% | [11]; at 11.0 µM 99% | [11]; at 33.0 µM 99% | [11]; at 50.0 µM 91.5% | [11]; at 100.0 µM 99% | [12]; at 11.0 µM 99% | [12]; at 33.0 µM 99% | [12]; at 100.0 µM 99% | [15]; at 3.7 µM 70% | [15]; at 11.0 µM 99% | [15]; at 33.0 µM 99% | [15]; at 100.0 µM 99% | [13]; at 11.0 µM 99% | [13]; at 33.0 µM 99% | [13]; at 100.0 µM 99% | [14]; at 50.0 µM 90.1% | [16]; at 3.7 µM 86% | [16]; at 11.0 µM 99% | [16]; at 33.0 µM 99% | [16]; at 100.0 µM 99%
